Data taken from article PMC12864922, “TDP-43 directly inhibits mRNA accumulation in neurites through modulation of mRNA stability”.
In all, about 9,900 sequences were measured (“r (bound/input frequency ratio)”: median about 0.7, highest 2% from about 6.5 on). Shown is part of a subset that was picked to be rich in the highest values.

B1: ENSMUSG00000061578.638|Ksr2 (ssRNA)
RNA: GGGAGUUCUACAGUCCGACGAUCGCUUCGAUAUCCGCAUGCUAAGGAAUGGUGCUAGCUAGGGUGUGAGCCAAGCCCUUGAGGCUACUGUGAGUUAUGAGAUGUGUCCAACCCUCAGCCCACAGACUGCAUAUGCCCCAGGACAGCUGUGAAGGUGACCCAAUACAAAAUCGUAAACUAACUUAAAACCAUUAAGGGUUUUUGUUUUGUUGUUGUUUGCUGGCUUUUUGUUUUUUGGGUUGGUUUUCUUUUUCUUUCUUUCUUUUUUUUUUUUUUUUCCAACUCAAGUGUGAACUUUGUUGAUCUCUUGCGGUCGCACUAGUGUGGAAUUCUCGGGUGUCAAGG
B2: ENSMUSG00000028439.326|Fam219a (ssRNA)
RNA: GGGAGUUCUACAGUCCGACGAUCGCUUCGAUAUCCGCAUGCUAAGAUCCUAAUUAGAUAAGAAAAUGCCAAGGGAGGCAAGCCAGAGAAAGCAUCUGCAGGGGCCACAGGCCCAUGGUGGCCCCAUCUGAGCCCCCUCUCCCACCCCAGUUCGCAUCCCCACCACUCAUCAUCUGGGCCCCAACGCUAGAACUCCCCCCACCGCAUCCCCACUGGGCUCUUUGACUCACCCUUCUAGAACAUGGGUGCCUCCUCUCUUUAGACUGCUGCCUUUGCCUCUGACUUCCUGUGGGAUUGAGAGCCACUCUUGCGGUCGCACUAGUGUGGAAUUCUCGGGUGUCAAGG
B3: ENSMUSG00000061578.1149|Ksr2 (ssRNA)
RNA: GGGAGUUCUACAGUCCGACGAUCGCUUCGAUAUCCGCAUGCUAAAUGGCCCAGAAUUAUAGAGGACAGAGGAGAAGGUGGGCAUUGCAAGAUGCUGGAGCUUGGAAAGCAUGGUGGAAUUUGAUACACAUGAUCACCAAGCACCACCCGGGGAAGAAACUGGGUCACUGAGUCACUGGGUCACUCUGUUCCCUGAAGGCCCACCAACCACAUCCGCAUCCUACCUAGGGUGGAACUUUGACUGUCCUCGGGUGUCUCUGCUGUAUAUAGGCCAGUCACAAGCCCUUCUAAAAGCCUGCUCUUGCUCUUGCGGUCGCACUAGUGUGGAAUUCUCGGGUGUCAAGG
B4: ENSMUSG00000043670.237|Diras1|105:109;215:227;238:244 (ssRNA)
RNA: GGGAGUUCUACAGUCCGACGAUCGCUUCGAUAUCCGCAUGCUAGGGGUGGGUGACACAGGCCUGUCUGAUGAGCACCAGGUCUGUUCCAGGCUGUGGCAAGCUGGCUCCUGGCUCAGAAGUGACAAAGCUGCAGUACAGAGGCCUCACACACAGGUCAUCACCUCACAGUGGCUACAGACCAGGCUGUGGCCUGAGUGAGCUGGAACCUCUGGGGUGGGGACGAGAAAGAGAGAGGGAGAGAGAGGGGGGAGAGUGACACACACACACACAAGGGGGAGACACACACGGGGAAGAGUGAGAGACUCUUGCGGUCGCACUAGUGUGGAAUUCUCGGGUGUCAAGG
B5: ENSMUSG00000043670.240|Diras1|87:91;197:209;220:226;251:259 (ssRNA)
RNA: GGGAGUUCUACAGUCCGACGAUCGCUUCGAUAUCCGCAUGCUACUGUCUGAUGAGCACCAGGUCUGUUCCAGGCUGUGGCAAGCUGGCUCCUGGCUCAGAAGUGACAAAGCUGCAGUACAGAGGCCUCACACACAGGUCAUCACCUCACAGUGGCUACAGACCAGGCUGUGGCCUGAGUGAGCUGGAACCUCUGGGGUGGGGACGAGAAAGAGAGAGGGAGAGAGAGGGGGGAGAGUGACACACACACACACAAGGGGGAGACACACACGGGGAAGAGUGAGAGAGAUAGAGUCAUACACACACUCUUGCGGUCGCACUAGUGUGGAAUUCUCGGGUGUCAAGG
B6: ENSMUSG00000043670.236|Diras1|111:115;221:233;244:250 (ssRNA)
RNA: GGGAGUUCUACAGUCCGACGAUCGCUUCGAUAUCCGCAUGCUAUUUUCAGGGGUGGGUGACACAGGCCUGUCUGAUGAGCACCAGGUCUGUUCCAGGCUGUGGCAAGCUGGCUCCUGGCUCAGAAGUGACAAAGCUGCAGUACAGAGGCCUCACACACAGGUCAUCACCUCACAGUGGCUACAGACCAGGCUGUGGCCUGAGUGAGCUGGAACCUCUGGGGUGGGGACGAGAAAGAGAGAGGGAGAGAGAGGGGGGAGAGUGACACACACACACACAAGGGGGAGACACACACGGGGAAGAGUCUCUUGCGGUCGCACUAGUGUGGAAUUCUCGGGUGUCAAGG
B7: ENSMUSG00000043670.234|Diras1 (ssRNA)
RNA: GGGAGUUCUACAGUCCGACGAUCGCUUCGAUAUCCGCAUGCUAUAUGGCUCUGUGUUUUCAGGGGUGGGUGACACAGGCCUGUCUGAUGAGCACCAGGUCUGUUCCAGGCUGUGGCAAGCUGGCUCCUGGCUCAGAAGUGACAAAGCUGCAGUACAGAGGCCUCAGUGUGAGGUCAUCACCUCACAGUGGCUACAGACCAGGCUGUGGCCUGAGUGAGCUGGAACCUCUGGGGUGGGGACGAGAAAGAGAGAGGGAGAGAGAGGGGGGAGAGUGAGUGUGUGUGUGUGAAGGGGGAGAGUGUGCUCUUGCGGUCGCACUAGUGUGGAAUUCUCGGGUGUCAAGG
B8: ENSMUSG00000043670.232|Diras1 (ssRNA)
RNA: GGGAGUUCUACAGUCCGACGAUCGCUUCGAUAUCCGCAUGCUAGUGGUGUGUCUGUAUGGCUCUGUGUUUUCAGGGGUGGGUGACACAGGCCUGUCUGAUGAGCACCAGGUCUGUUCCAGGCUGUGGCAAGCUGGCUCCUGGCUCAGAAGUGACAAAGCUGCAGUACAGAGGCCUCAGUGUGAGGUCAUCACCUCACAGUGGCUACAGACCAGGCUGUGGCCUGAGUGAGCUGGAACCUCUGGGGUGGGGACGAGAAAGAGAGAGGGAGAGAGAGGGGGGAGAGUGAGUGUGUGUGUGUGAAGCUCUUGCGGUCGCACUAGUGUGGAAUUCUCGGGUGUCAAGG
B9: ENSMUSG00000043670.242|Diras1|75:79;185:197;208:214;239:247 (ssRNA)
RNA: GGGAGUUCUACAGUCCGACGAUCGCUUCGAUAUCCGCAUGCUACACCAGGUCUGUUCCAGGCUGUGGCAAGCUGGCUCCUGGCUCAGAAGUGACAAAGCUGCAGUACAGAGGCCUCACACACAGGUCAUCACCUCACAGUGGCUACAGACCAGGCUGUGGCCUGAGUGAGCUGGAACCUCUGGGGUGGGGACGAGAAAGAGAGAGGGAGAGAGAGGGGGGAGAGUGACACACACACACACAAGGGGGAGACACACACGGGGAAGAGUGAGAGAGAUAGAGUCAUACACACAGAGGGAGGGAGACUCUUGCGGUCGCACUAGUGUGGAAUUCUCGGGUGUCAAGG
B10: ENSMUSG00000043670.241|Diras1|81:85;191:203;214:220;245:253 (ssRNA)
RNA: GGGAGUUCUACAGUCCGACGAUCGCUUCGAUAUCCGCAUGCUAGAUGAGCACCAGGUCUGUUCCAGGCUGUGGCAAGCUGGCUCCUGGCUCAGAAGUGACAAAGCUGCAGUACAGAGGCCUCACACACAGGUCAUCACCUCACAGUGGCUACAGACCAGGCUGUGGCCUGAGUGAGCUGGAACCUCUGGGGUGGGGACGAGAAAGAGAGAGGGAGAGAGAGGGGGGAGAGUGACACACACACACACAAGGGGGAGACACACACGGGGAAGAGUGAGAGAGAUAGAGUCAUACACACAGAGGGACUCUUGCGGUCGCACUAGUGUGGAAUUCUCGGGUGUCAAGG
B11: ENSMUSG00000043670.233|Diras1 (ssRNA)
RNA: GGGAGUUCUACAGUCCGACGAUCGCUUCGAUAUCCGCAUGCUAUGUCUGUAUGGCUCUGUGUUUUCAGGGGUGGGUGACACAGGCCUGUCUGAUGAGCACCAGGUCUGUUCCAGGCUGUGGCAAGCUGGCUCCUGGCUCAGAAGUGACAAAGCUGCAGUACAGAGGCCUCAGUGUGAGGUCAUCACCUCACAGUGGCUACAGACCAGGCUGUGGCCUGAGUGAGCUGGAACCUCUGGGGUGGGGACGAGAAAGAGAGAGGGAGAGAGAGGGGGGAGAGUGAGUGUGUGUGUGUGAAGGGGGAGCUCUUGCGGUCGCACUAGUGUGGAAUUCUCGGGUGUCAAGG
B12: ENSMUSG00000043670.238|Diras1|99:103;209:221;232:238 (ssRNA)
RNA: GGGAGUUCUACAGUCCGACGAUCGCUUCGAUAUCCGCAUGCUAGGUGACACAGGCCUGUCUGAUGAGCACCAGGUCUGUUCCAGGCUGUGGCAAGCUGGCUCCUGGCUCAGAAGUGACAAAGCUGCAGUACAGAGGCCUCACACACAGGUCAUCACCUCACAGUGGCUACAGACCAGGCUGUGGCCUGAGUGAGCUGGAACCUCUGGGGUGGGGACGAGAAAGAGAGAGGGAGAGAGAGGGGGGAGAGUGACACACACACACACAAGGGGGAGACACACACGGGGAAGAGUGAGAGAGAUAGACUCUUGCGGUCGCACUAGUGUGGAAUUCUCGGGUGUCAAGG

biological target: TDP-43 (Homo sapiens, UniProt Q13148 1-414); experiment: RNA Bind-n-Seq with designed 260-mer pool; 25 mM Tris-HCl, 150 mM KCl, 3 mM MgCl2, BSA (printed 500 mg/mL), 20 units/mL SUPERase IN; pH not stated; 500 nM RNA pool, 1 h, 4 C; TDP-43 5, 50, 500 nM; high values mean tight binding; conditions: protein: recombinant; tags: SBP (GST cleaved off with PreScission; pGEX-GST-SBP)
Procedure, shortened: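 Streptavidin beads captured recombinant SBP-tagged TDP-43 at 5, 50 or 500 nM, and the beads were incubated for 1 h at 4 °C with 500 nM of an in vitro-transcribed pool of 260-nt 3′ UTR oligos in 25 mM Tris-HCl, 150 mM KCl, 3 mM MgCl2, BSA and SUPERase IN. After washing, bound RNA was eluted with biotin, reverse transcribed, PCR-amplified and sequenced. Binding is reported as R, the mapped-read-normalized abundance of each oligo in the bound sample divided by its abundance in the input. Two independent protein batches served as duplicates.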

TDP-43, sequence (Q13148 whole entry): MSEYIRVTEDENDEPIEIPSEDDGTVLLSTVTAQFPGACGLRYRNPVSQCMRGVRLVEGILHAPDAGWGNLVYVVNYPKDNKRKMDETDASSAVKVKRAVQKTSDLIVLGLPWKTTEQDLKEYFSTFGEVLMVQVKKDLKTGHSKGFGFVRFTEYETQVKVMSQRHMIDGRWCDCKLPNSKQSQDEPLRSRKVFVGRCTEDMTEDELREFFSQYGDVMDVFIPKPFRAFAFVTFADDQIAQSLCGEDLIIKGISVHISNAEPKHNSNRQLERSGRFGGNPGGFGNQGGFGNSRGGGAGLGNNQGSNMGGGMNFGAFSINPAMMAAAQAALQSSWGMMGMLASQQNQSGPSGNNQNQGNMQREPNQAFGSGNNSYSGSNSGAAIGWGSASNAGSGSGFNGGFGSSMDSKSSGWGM

| Binder | binding signal |
| --- | --- |
| B1 | 0.297 R (bound/input frequency ratio) |
| B2 | 1.54 R (bound/input frequency ratio) |
| B3 | 0.863 R (bound/input frequency ratio) |
| B4 | 9.04 R (bound/input frequency ratio) |
| B5 | 3.45 R (bound/input frequency ratio) |
| B6 | 3.82 R (bound/input frequency ratio) |
| B7 | 6.5 R (bound/input frequency ratio) |
| B8 | 6.45 R (bound/input frequency ratio) |
| B9 | 12.1 R (bound/input frequency ratio) |
| B10 | 4.89 R (bound/input frequency ratio) |
| B11 | 7.61 R (bound/input frequency ratio) |
| B12 | 4.05 R (bound/input frequency ratio) |
